SARS PLpro yeast = blocks SARS-CoV papain-like protease in a yeast assay; 330,000 tested, 0.19% active; AID 485353; Potency, µM (top dose mostly 32.9 µM), hits mostly activators; S. cerevisiae expressing SARS-CoV PLpro, growth rescue; note: nearly all actives have a fitted effect of over 55% in size
Pf growth 96h = P. falciparum growth inhibition at 96 hours | Potency, µM (doses to about 28.7 µM), hits mostly inhibitors | 320,000 tested, 6.9% active | P. falciparum luciferase reporter growth, 96 h; active = well fitted inhibition curve with a large enough effect; inconclusive = small, poorly fitted or top-dose-only effect, or another doubt; inactive = no such curve, though single readings can be large or run the other way
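Infected RBCs, 2% Hct / 0.05% parasitemia final; luciferase-reporter P. falciparum; cpd 96 h, 37 C, 5% CO2; luciferase detection reagent; luminescence.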
Cycloheximide cs = counter-screen for Shiga toxin inhibitors: cycloheximide protein synthesis inhibition; cell reporter, cycloheximide protein synthesis inhibition counterscreen; max response, %; 300,000 tested, 12% active; AID 2314; in the data active = max response mostly above about 13%, no sharp cut-off; inactive = mostly below about 14%; note: read at 38.3 µM for the half of the compounds with a filed dose
Pf growth 48h = P. falciparum growth inhibition at 48 hours (one generation) | P. falciparum luciferase growth in erythrocytes, 48 h | 310,000 tested, 5.9% active | Potency, µM (doses to about 28.7 µM), most hits filed as inhibitors; active = well fitted inhibition curve with a large enough effect; inconclusive = small, poorly fitted or top-dose-only effect, or another doubt; inactive = no such curve, though single readings can be large or run the other way
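Erythrocytes infected with P. falciparum carrying an integrated firefly luciferase reporter (2% hematocrit, 0.1% parasitemia final) were exposed to compounds in RPMI 1640 with 0.5% Albumax at 37 C, 5% CO2. Growth inhibition was scored as reduced luminescence.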
Shiga toxin inh = inhibitors of Shiga toxin in Vero cells; Vero cells, Shiga toxin protein synthesis inhibition reporter; AID 2315; 290,000 tested, 9.2% active; inhibition, % at 38.7 µM; in the data active = inhibition mostly above about 28%, no sharp cut-off; inactive = mostly below about 43%
NS1 inh = influenza NS1 inhibition; Potency, µM (highest dose often 46.1 µM); 270,000 tested, 0.4% active; note: actives are rising curves; nearly all actives have a fitted effect of over 50% in size
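Growth recovery, yeast-based: influenza A NS1 expressed in S. cerevisiae causes slow growth, and suppressors are detected by OD600. The parent strain without NS1 is used as positive control.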
Large screens that a line does not name were inactive. Shown are actives, neighbours in structure and some others; about 21% of the full set was active somewhere. Unless noted, calls come from the whole dose curve.

Cc1noc(NS(=O)(=O)c2ccc(N/C=C\C(=O)c3ccc4c(c3)OCO4)cc2)c1C	Pf growth 96h inconclusive, Cycloheximide cs 37, Shiga toxin inh 72
CCCn1ncc(C(=O)NC2CCCN(Cc3ccc(Cl)cc3)C2)c1C (stereo not given)	Pf growth 96h inconclusive, Pf growth 48h inconclusive
COc1cc(NC(=O)c2cc(-c3ccccc3Cl)on2)cc(OC)c1OC	Pf growth 96h 12µM
CCCn1nnc(NC(=O)/C=C/c2ccccc2)n1	Cycloheximide cs 16.7
COc1ccccc1/C=C/CN1CCNC(=O)C1CC(=O)NCCc1cnccn1 (stereo not given)	none
CCN(CC)CCn1c(=N)n(CC(O)COc2ccccc2)c2ccccc21 (stereo not given)	Pf growth 96h 2.3µM, Pf growth 48h 3.3µM
COc1cc(C(=O)/C=C/Nc2ccc(NC(C)=O)cc2)cc(OC)c1OC	Pf growth 96h inconclusive
O=C(NCCCn1ccnc1)c1cc2ccccc2oc1=O	Cycloheximide cs 13
CC(C)(C)NC(=O)C1CCC(CNc2c(N3CCCCC3)c(=O)c2=O)CC1 (stereo not given)	none
CCN(CC)c1ccc(/C=N/NC(=O)Cc2cccs2)cc1	Pf growth 96h inconclusive, Cycloheximide cs 33
Clc1ccc(C2=Nn3c(nnc3-c3n[nH]c4c3CCC4)SC2)cc1Cl	Pf growth 96h inconclusive, Pf growth 48h 12µM
O=c1cc(-c2ccccc2Cl)oc2c(Br)ccc(O)c12	Cycloheximide cs 30.8, Shiga toxin inh 78.1
Cc1nc(Nc2ccc(C(=O)O)cc2)nc(Nc2ccc(C(=O)O)cc2)c1[N+](=O)[O-]	none (no result: NS1 inh)
CCOc1ccc(C(=O)NCc2ccco2)cc1OC	none
COC(=O)c1ccccc1SC(CC(=O)c1ccccc1)c1ccc(F)cc1 (stereo not given)	Pf growth 96h inconclusive, Cycloheximide cs 56, Pf growth 48h inconclusive, Shiga toxin inh 107
O=C/C(=C\Nc1ccccn1)c1nc2cc(Cl)ccc2o1	Pf growth 96h inconclusive, Cycloheximide cs 47, Pf growth 48h inconclusive, Shiga toxin inh 63, NS1 inh inconclusive
COc1ccccc1N1CCN(C2CCN(C(=O)c3cccc(F)c3)CC2)CC1	Pf growth 96h 13.1µM
Cc1ccc(S(=O)(=O)/N=C(/NC(=S)Nc2cccc(C)c2)c2ccccc2)cc1	Cycloheximide cs 54, Shiga toxin inh 77 (no result: Pf growth 48h)
O=C(CC1C(=O)NCCN1Cc1ccc(F)cc1)NCCOc1cccnc1 (stereo not given)	Pf growth 96h inconclusive
COc1cccc(C(=O)NCc2ccc3[nH]c(C)cc3c2)c1	Pf growth 48h inconclusive (no result: NS1 inh)
N#Cc1sc(NCc2ccccc2)nc1Cl	Pf growth 96h inconclusive (no result: NS1 inh)
CCOc1ccc(NC(=O)CN(C)C(=O)c2cn(-c3ccccc3)nc2-c2cccs2)cc1OCC	Pf growth 96h inconclusive
Cc1cc(C)c(NC(=O)CCCCCNC2CCCCC2)c(C)c1	Pf growth 96h 13.1µM
CCOC(=O)c1c(C)n(Cc2ccc3c(c2)OCO3)c2ccc(O)cc12	Cycloheximide cs 30 (no result: Pf growth 96h)
Cc1ccc(/C=N/Nc2nc3ccccc3s2)o1	Pf growth 96h inconclusive, Cycloheximide cs 43, Shiga toxin inh 75
O=C1CC(c2ccco2)Sc2nc3ccccc3n21 (stereo not given)	Cycloheximide cs 36, Shiga toxin inh 82
CCN(CC)c1ccc(/C=N/NC(=O)c2ccc3c(c2)OCCO3)cc1	Cycloheximide cs 58, Pf growth 48h inconclusive, Shiga toxin inh 115
CSc1nc(N)nc(C2CC2)n1	none
CN(C(=O)CSc1nnc(COc2ccccc2F)n1N)C1CCS(=O)(=O)C1 (stereo not given)	none (no result: Cycloheximide cs, Shiga toxin inh, NS1 inh)
O=C(Nc1ccc(Br)cc1)N1CCc2ccccc2C1	Cycloheximide cs 53, Shiga toxin inh 126
COc1cc(OC)c(C2CC(=O)N3CN(c4ccc(C)cc4)CSC3=C2C#N)cc1OC (stereo not given)	Shiga toxin inh 41
COc1cc(NC(=O)C2CCN(S(=O)(=O)c3cccc4nonc34)CC2)cc(OC)c1	Pf growth 48h inconclusive
O=C(NCc1ccc(Cl)cc1)C1CCN(C(=O)c2ccc(Cl)cc2)CC1	Pf growth 96h inconclusive, Pf growth 48h inconclusive (no result: Cycloheximide cs, Shiga toxin inh, NS1 inh)
COc1cccc(C2/C(=C(/O)c3ccc4c(c3)CC(C)O4)C(=O)C(=O)N2CC2CCCO2)c1 (stereo not given)	none
C=CCn1cccc(C(=O)Nc2ccc(C)c(C)c2)c1=O	Cycloheximide cs 45, Shiga toxin inh 107
COc1cn(-c2ccccc2)nc1C(=O)Nc1ccc(C)cc1	Cycloheximide cs 36.0, Pf growth 48h inconclusive, Shiga toxin inh 55.7
CC(O)[C@H]1CC[C@H]2[C@@H]3CC[C@H]4C[C@H](O)CC[C@]4(C)[C@H]3[C@H](O)C[C@]12C (stereo not given in full)	none (no result: Cycloheximide cs, Shiga toxin inh, NS1 inh)
O=C(Nc1cccnc1Cl)c1cc(-c2ccco2)on1	Cycloheximide cs 40.9, Shiga toxin inh 82.6 (no result: Pf growth 96h, Pf growth 48h)
CC(Nc1ccc2c(c1)OCCO2)C(=O)N1CCc2ccccc21 (stereo not given)	Cycloheximide cs 21.2, Shiga toxin inh 84.3
O=C(O)CCNc1ccc(Cl)cc1	Pf growth 96h inconclusive
CC1CC(C)CN(CCCNC(=O)c2ccc3nc(N4CCOCC4)sc3c2)C1 (stereo not given)	none
O=C(Nc1cc(S(=O)(=O)Nc2ccc(Cl)cc2)ccc1O)c1ccc(S(=O)(=O)N2CCCCCC2)cc1	none
CCN1CC=C2C(C#N)=C(N)C(C#N)(C#N)C(c3cc(Cl)ccc3Cl)C2C1 (stereo not given)	Pf growth 48h 8.3µM
O=C(COc1ccccc1)OCc1csc(Nc2ccccc2)n1	none
Cc1cc(C)c(NC(=O)CN(C2CCCCC2)C2CCCCC2)c(C)c1	Pf growth 48h inconclusive (no result: Pf growth 96h)
Cc1cccc2sc(NC(=O)C3c4ccccc4Oc4ccccc43)nc12	Pf growth 96h inconclusive
Nc1c(-c2ccccc2)sc2ccc3ccccc3[n+]12	Pf growth 96h inconclusive, Cycloheximide cs 12
O=c1ccc(N=Nc2ccccc2)ccc1O	Pf growth 96h 13µM, Cycloheximide cs 23, Pf growth 48h 10µM
O=C(NCCCCc1ccccc1)C12CN(Cc3ccccc3)CC1C(c1cccc([N+](=O)[O-])c1)=NO2 (stereo not given)	SARS PLpro yeast inconclusive, Pf growth 96h inconclusive, Pf growth 48h 4.7µM, NS1 inh inconclusive
COc1cc2ccccc2cc1C(=O)Nc1ccc(Br)cn1	Pf growth 96h inconclusive, Cycloheximide cs 25
Nc1nsnc1C(=O)NCCO	Pf growth 96h 2.3µM
COc1ccc(NC(=O)C2CCN(S(=O)(=O)c3ccc4c(c3)NC(=O)C(C)S4)CC2)cc1 (stereo not given)	Pf growth 48h 9.3µM
CCOc1ccc(-c2ncncc2-c2ccc(OC)cc2)c(O)c1	Pf growth 96h inconclusive, Pf growth 48h 7.4µM
CC(=O)c1ccc(N2CCN(S(=O)(=O)c3ccc4c5c3CC(=O)N5CC(C)S4)CC2)cc1 (stereo not given)	Pf growth 96h inconclusive, Pf growth 48h 3.29µM
COc1ccc(C2C(C#N)=C(N)N(c3ccccc3)C3=C2C(=O)CCC3)cc1Cn1cc([N+](=O)[O-])cn1 (stereo not given)	Pf growth 96h 15µM, Pf growth 48h 8.3µM
